The campaign covered roughly 640,000 compounds. About 9,300 (1.5%) were called active. What follows is part of a selection rich in actives, with near analogues and random picks from the rest. Values without a mark were called inactive. Cut-off read from the data, not from the text of the source: active = inhibition above about 32%; inactive = the rest.
Assay: TEAD-YAP interaction inhibition, primary screen, TEAD-YAP interaction inhibitor project, luminescence, HEK-TIYL cells (AID 1259422);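 note: 0% = median of test compound wells and 100% = reference inhibitor wells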
Details: TEAD-Gal4/YAP UAS-luciferase luminescence, at 9.12 µM, stronger effect = higher value

| SMILES | inhibition |
| --- | --- |
| COc1ccc(Cl)cc1Nc1ncnc2c1c(-c1ccccc1)cn2-c1ccc(C)cc1 | -0.75% |
| O=C(Nc1ccccn1)c1cc2c(s1)CCCC2 | 93.2% (active) |
| Nc1nc2c(s1)CCc1c-2no[n+]1[O-] | 12.3% |
| O=C(O)c1cccc(OCC(O)Cn2cnc3ccccc32)c1 (stereo unspecified) | 10% |
| O=C(NCc1ccc(F)cc1)c1nc2c(nnn2Cc2ccc3c(c2)OCO3)c(=O)[nH]1 | -15.6% |
| Fc1ccc(Nc2nc(NCc3ccccc3)c3ccccc3n2)cc1 | 42% (active) |
| O=C(Nc1ccc(-c2nc3ccccc3o2)cc1)c1ccc(Oc2ccccc2)cc1 | -4.71% |
| Oc1c(C(c2ccc(F)cc2)N2CCOCC2)sc2ncnn12 (stereo unspecified) | -3.52% |
| CCC(C)NC(=O)c1ccc(N2CCC3(CC2)OCCO3)c([N+](=O)[O-])c1 (stereo unspecified) | -13.8% |
| Cc1ccc(-n2ncc3c(NCc4ccco4)ncnc32)cc1 | -76.8% |
| Cc1occc1C(=O)Nc1ccc(NC(=O)c2ccoc2C)cc1 | -68.2% |
| CC(C)CC(NC(=O)C(Cc1ccccc1)NC(=O)OC(C)(C)C)C(=O)O (stereo unspecified) | 1.85% |
| O=C(CSc1nnc2ncccn12)N1CCCc2ccccc21 | -3.81% |
| COc1cccc2c(=O)n(CC(=O)NCc3ccccc3)ccc12 | 38.8% (active) |
| Cn1cc(S(=O)(=O)O)cc1-c1nc2ccccc2n1C | 9.5% |
| CCOc1cc(/C=C(\C#N)c2nc(-c3cccs3)c(NC(C)=O)s2)ccc1O | 41.9% (active) |
| CCOC(=O)C1=C(C)N(c2ccc(C)cc2)C(=O)/C1=C\c1ccc(OC)cc1 | -0.27% |
| Cc1cccc2nc(NC(=O)c3ccnn3C)sc12 | -7.31% |
| CCCOc1ccc(N2C(=O)CC(NCCc3ccc(Cl)cc3)C2=O)cc1 (stereo unspecified) | -11% |
| CCC/C=N/NC(=O)c1cc(OC)c(OC)c(OC)c1 | 59.2% (active) |
| COc1ccccc1C1C2=C(COC2=O)Nc2c1c(=O)n(C)c(=O)n2C (stereo unspecified) | 6.62% |
| CC1CCc2sc(NC(=O)c3ccccc3F)c(C#N)c2C1 (stereo unspecified) | -31.8% |
| CCc1c(C(=O)N2CCN(c3cccc(Cl)c3)CC2)[nH]c(C)c1C(C)=O | 52.2% (active) |

| SMILES | inhibition |
| --- | --- |
| COc1ccc(Cc2nc3sc4c(c3c(=O)n2N)CCCC4)cc1OC | 29.2% |
| Nc1c(C(=O)N2CCCCC2)sc2nc3c(cc12)CCC3 | -59.9% |
| CC(=O)Nc1ccc(Nc2ncnc3nc(-c4c(C)noc4C)[nH]c23)cc1 | -7.16% |
| Cc1ccc(C(c2cc(Cl)c3cccnc3c2O)N2CCN(c3ccccn3)CC2)cc1 (stereo unspecified) | 38% (active) |
| Cc1c(C(=O)N2CCN(c3ccc(F)cc3)CC2)sc2ncnc(N(C)c3ccccc3)c12 | 6.56% |
| O=C(CSc1cccc[n+]1[O-])Nc1nc2ccccc2s1 | 3.26% |
| COCCNC(=O)c1ccc(Sc2ccc(OC)cc2)c([N+](=O)[O-])c1 | -17% |
| Nc1c(C(=O)c2ccc(Cl)cc2)sc2nc3c(cc12)CCCCCC3 | -9.12% |
| Cc1ccc(C2C=C(c3ccc(C(C)C)cc3)Nc3nnnn32)cc1 (stereo unspecified) | -3.93% |
| COc1ccc(C(=O)/C=C/Nc2ccccn2)cc1 | 53.5% (active) |
| CSc1nnc2c(n1)OC(c1ccc(N(C)C)cc1)Nc1ccc(Br)cc1-2 (stereo unspecified) | -2.24% |
| O=C(Nc1ccc(N2CCC(N3CCN(CCO)CC3)CC2)cc1)c1cccc(Cl)c1 | -1.49% |
| CCc1cc2c(C)cc(=O)oc2cc1OCC(=O)NCc1ccco1 | 42.8% (active) |
| CC(=O)c1ccc(OCc2cc(C(=O)NCc3cccc(-n4cccn4)c3)no2)cc1 | -59.7% |
| COc1cc(C(=O)Nc2ccc(C(C)=O)cc2)c2ccccc2n1 | 47.1% (active) |
| COc1ccc(CNCc2cc(-c3ccccc3)cn3nnnc23)cc1 | 16% |
| CC1=CC2=NC(=O)/C(=C\c3cc(C)n(-c4cccc(C)c4C)c3C)C(=N)N2O1 | 9.28% |
| COCCSc1nc2c(c(=O)[nH]c(=O)n2C)n1Cc1ccccc1Cl | 2.74% |
| O=C1CS(=O)(=O)C(c2ccccc2[N+](=O)[O-])N1c1ccc(Oc2ccc(Cl)cc2)cc1 (stereo unspecified) | 11.6% |
| COc1ccc(C(=O)n2nnc3ccccc32)cc1 | -1.4% |
| CCN1CCN(c2cc(Nc3cc(OC)c(OC)c(OC)c3)c3c4c(onc24)-c2ccccc2C3=O)CC1 | 5.58% |
| Cc1nc2c3ccccc3n3c(CCCC(=O)NCc4cccnc4)nnc3n2n1 | -0.28% |
| O=S(=O)(Nc1cccc2cccnc12)c1ccc(S(=O)(=O)N2CCCCC2)cc1 | 23.6% |

| SMILES | inhibition |
| --- | --- |
| COc1cccc2c1OC1(CCN(C(=O)Cc3ccc(F)cc3F)CC1)OC2 | -1.73% |
| COc1cccc(CCC(=O)N2CCC(CCC(=O)N(C)Cc3ccccc3)CC2)c1 | 4.53% |
| CCOC(=O)c1ccc(NC(=O)CSc2nnnn2-c2ccc([N+](=O)[O-])cc2)cc1 | -1.87% |
| COc1ccc(C)cc1S(=O)(=O)N1CCN(C)CC1 | 13.6% |
| O=C(CNS(=O)(=O)c1cccc2nonc12)NCc1ccccc1 | 8.04% |
| C=CCNC(=O)Cn1cnc2c([nH]c3ccc(C)cc32)c1=O | 3.72% |
| COc1ccc(-c2cc(C(=O)NC3CCCC(C)C3C)c3ccccc3n2)cc1 (stereo unspecified) | 1.88% |
| CCOC(=O)C1=C(C)NC(=S)NC1c1cc(OC)ccc1Br (stereo unspecified) | -4.97% |
| Clc1cc2nc3[nH]c4ccccc4c3nc2cc1Cl | -25.4% |
| CCC1CCCCN1C(=O)c1sc2ncnc(N3CCN(c4ccc(OC)cc4)CC3)c2c1C (stereo unspecified) | 7.77% |
| O=C(c1cc(-c2ccncc2)nc2ccccc12)N1CCN(c2ccccc2)CC1 | 57% (active) |
| COc1ccc(C2CCN(C(=O)C3CCCO3)CC2)cc1 (stereo unspecified) | -7.42% |
| Cc1ccc2nc(-c3ccncc3)cc(C(=O)Nc3ccc4c(c3)OCCO4)c2c1 | 43.3% (active) |
| Cc1ccc(-c2noc(CCC(=O)N(C)c3ccccc3Cl)n2)cc1 | 13.7% |
| CCN(CC)CCCNC(=O)c1ccc(Cn2c(=S)[nH]c3cc4c(cc3c2=O)OCO4)cc1 | -11.4% |
| COc1ccc2nc(NC(=O)c3ccccc3OC)sc2c1 | 5.95% |
| c1ccc(CNc2nc3ccccc3n2CCOc2ccccc2)cc1 | -21.7% |
| CC1=C(C(=O)Nc2nc3ccccc3s2)C(c2ccsc2)C2=C(CCCC2=O)N1 (stereo unspecified) | 12.1% |
| COc1ccc2nc(/C(C#N)=C\c3ccc(N4CCOCC4)cc3)[nH]c2c1 | -25.6% |
| O=C(NNc1ccc([N+](=O)[O-])cc1[N+](=O)[O-])c1cc2ccccc2cc1O | 8.71% |
| CNC(=O)c1ccccc1Nc1cc(NC(=O)Cc2ccc([N+](=O)[O-])cc2)ncc1C(F)(F)F | 78.8% (active) |
| COc1ccc(C(=O)Nc2nc(C(C)(C)C)cs2)c(OC)c1 | -70.6% |
| Nc1nnc(SCC(=O)NC2CCCc3ccccc32)s1 (stereo unspecified) | 0.12% |

| SMILES | inhibition |
| --- | --- |
| COc1ccc(C(=O)Nc2nc(C)cs2)c(OC)n1 | 89.4% (active) |
| Cc1cccc(NC(=O)CC(C)(C)C)n1 | -13.5% |
| CCOC(=O)Cn1c(=O)c2c(nc3n2CC(C)CN3c2ccccc2C)n(C)c1=O (stereo unspecified) | 2.64% |
| Cc1sc2ncn(CC(=O)NCCCC(=O)NCCC3=CCCCC3)c(=O)c2c1C | 6.71% |
| COc1ccc(-c2cc(C(=O)N3CCCCC3)no2)cc1 | 6.05% |
| FC(F)(F)c1cccc(Nc2nccn3c(-c4ccc(N5CCOCC5)cc4)cnc23)c1 | 9.67% |
| C=CCOC(=O)N1CCC(C(=O)NC(c2ccc(F)cc2)c2ccccn2)CC1 (stereo unspecified) | 6.83% |
| C/C(=N\NC(=O)Cc1cccn1C)c1ccc(O)cc1 | -12.8% |
| Cc1cc(C)cc(OCC(=O)Nc2sc3c(c2C(N)=O)CCCC3)c1 | -1.21% |
| Cn1c(/C(C#N)=C\c2ccc(-c3ccc(S(N)(=O)=O)cc3)o2)nc2ccccc21 | 36.2% (active) |
| CCN(C(=O)COc1ccc(Cl)cc1)c1nnc(-c2cccnc2)s1 | -11.5% |
| CC(C)(C)NC(=O)c1cc2nc(-c3ccco3)cc(C(F)(F)F)n2n1 | -0.09% |
| CCOc1ccc(/C=N/NC(=O)c2cc(-c3cccs3)[nH]n2)cc1 | -4.12% |
| CN1CCN(c2ncnc3c2c(-c2ccccc2)cn3-c2ccccc2)CC1 | 4.3% |
| Cc1ncccc1-c1ncn(-c2ccc(Nc3nccc(-c4cc(F)cc(N5CCOCC5)c4)n3)cc2)n1 | -3.6% |
| CC(=O)Nc1nc(C)c(-c2csc(Nc3ccc(C)cc3)n2)s1 | 1.48% |
| CC/C(=N/Nc1nnc2c(n1)[nH]c1ccccc12)c1ccccc1 | 0.16% |
| COc1cc(C=Nc2ccc(NC(C)=O)cc2)ccc1OC(=O)c1cccs1 | -6.6% |
| COc1ccccc1C(=O)Nc1nc(C)cs1 | 80.1% (active) |
| Cc1ccc2cc(C#N)c(SCC(=O)N3CC(=O)Nc4ccccc43)nc2c1C | 63.3% (active) |
| CN(c1nc(N)ncc1[N+](=O)[O-])C1CCCCC1 | 33.8% (active) |
| Cc1ccc(/C=C2/SC(=O)N(CCC(=O)O)C2=O)cc1 | 19.7% |
